PubChem BioAssay (EPA / NIEHS)
The source made the active and inactive calls. The calls were made as follows: active = hit-call score of the fitted dose curve at least 0.9, where 1 is the maximum; inactive = score below 0.9.

Legend:
[1] = read-out: Human Leukocyte Antigen - DR isotype (HLADR), HLA-DRA (gene 3122); experiment: BSK_3C_HLADR: BioMAP Diversity Plus: 3C Assay for Human Leukocyte Antigen - DR isotype (HLADR) Biomarker Activity (AID 2283019); details: primary human endothelial cells (HUVEC); actives raise or lower the signal
How it was run: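 Primary human umbilical vein endothelial cells (3C system) were dosed with compound and cell-surface HLA-DR was quantified by ELISA at 24 h. Activity was fitted bidirectionally against DMSO as negative control and baseline.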

[2] = BSK_3C_Vis: BioMAP Diversity Plus: 3C Assay for Morphology Visualization (AID 2283025); details: primary human endothelial cells (HUVEC);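 also: fitted both ways so gain or loss versus DMSO counts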;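 as to AC50: light microscopy image of cell morphology used as background control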
How it was run: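 Human umbilical vein endothelial cell morphology was inspected by light microscopy 24 h after chemical dosing; scored bidirectionally relative to DMSO.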

[3] = read-out: Vascular endothelial growth factor receptor 2 (Homo sapiens) (UniProt P35968); experiment: BSK_4H_VEGFRII: BioMAP Diversity Plus: 4H Assay for Vascular endothelial growth factor receptor 2 (VEGFR2) Biomarker Activity (AID 2283031); details: primary human endothelial cells (HUVEC); actives raise or lower the signal;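 as to AC50: cell-surface VEGFR2 protein level quantified by ELISA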
How it was run: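 Primary human umbilical vein endothelial cells in the BioMAP 4H system were dosed with test chemical, and 24 h later VEGFRII was measured by ELISA. Activity was fitted bidirectionally against DMSO as negative control and baseline.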

[4] = read-out: Low-density lipoprotein receptor (LDLR), LDLR (gene 3949); experiment: BSK_CASM3C_LDLR: BioMAP Diversity Plus: CASM3C Assay for Low-density lipoprotein receptor (LDLR) Biomarker Activity (AID 2283045); details: primary human coronary artery smooth muscle cells; actives raise or lower the signal;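 also: LDLR protein level on the cell surface quantified by ELISA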
[5] = read-out: Monokine induced gamma interferon (MIG), CXCL9 (gene 4283); experiment: BSK_CASM3C_MIG: BioMAP Diversity Plus: CASM3C Assay for Monokine induced gamma interferon (MIG) Biomarker Activity (AID 2283048); details: primary human coronary artery smooth muscle cells; actives raise or lower the signal;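 also: MIG protein level measured by ELISA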
[6] = read-out: Intercellular Adhesion Molecule 1 (ICAM1), ICAM1 (gene 3383); experiment: BSK_KF3CT_ICAM1: BioMAP Diversity Plus: KF3CT Assay for Intercellular Adhesion Molecule 1 (ICAM1) Biomarker Activity (AID 2283067); details: primary human keratinocytes with fibroblasts; actives raise or lower the signal
How it was run: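 Human keratinocyte plus foreskin fibroblast primary co-culture was exposed to chemical for 24 h. ICAM-1 was then quantified by ELISA, and the data were fit bidirectionally against DMSO as the negative control and baseline.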

[7] = read-out: Transforming growth factor beta 1 (TGFb1), TGFB1 (gene 7040); experiment: BSK_KF3CT_TGFb1: BioMAP Diversity Plus: KF3CT Assay for Transforming growth factor beta 1 (TGFb1) Biomarker Activity (AID 2283072); details: primary human keratinocytes with fibroblasts; actives raise or lower the signal
How it was run: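 Human keratinocyte/foreskin fibroblast co-culture; TGF-b1 measured by ELISA 24 h after dosing, fitted bidirectionally versus DMSO. Cytotoxicity checked in parallel cultures by total protein (SRB staining, 560 nm).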

[8] = read-out: C-C motif chemokine 2 (Homo sapiens) (UniProt P13500); experiment: BSK_KF3CT_MCP1: BioMAP Diversity Plus: KF3CT Assay for Monocyte Chemoattractant Protein 1 (MCP1/CCL2) Biomarker Activity (AID 2283073); details: primary human keratinocytes with fibroblasts; actives raise or lower the signal
How it was run: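 Human keratinocyte plus foreskin fibroblast primary co-culture exposed to chemical for 24 h. MCP-1 levels measured by ELISA. Bidirectional curve fitting relative to DMSO negative control as baseline.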

[9] = read-out: E-selectin (Homo sapiens) (UniProt P16581); experiment: BSK_LPS_Eselectin: BioMAP Diversity Plus: LPS Assay for Eselectin Biomarker Activity (AID 2283077); details: primary human HUVEC with PBMC; actives raise or lower the signal
How it was run: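 Human umbilical vein endothelial cells co-cultured with peripheral blood mononuclear cells under LPS stimulation; E-selectin measured by ELISA 24 h after chemical dosing. Activity fitted bidirectionally against DMSO as negative control and baseline.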

CD40, CD40 (gene 958) = experiment: BSK_SAg_CD40: BioMAP Diversity Plus: SAg Assay for CD40 Biomarker Activity (AID 2283088); details: primary human HUVEC with PBMC; actives raise or lower the signal
How it was run: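 Human umbilical vein endothelial cells co-cultured with PBMC; CD40 levels measured by ELISA with fluorescence read-out 24 h after chemical dosing. Gain or loss of signal fitted bidirectionally against DMSO baseline.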

[10] = read-out: Interleukin-8 (IL8), CXCL8 (gene 3576); experiment: BSK_SAg_IL8: BioMAP Diversity Plus: SAg Assay for Interleukin-8 (IL8) Biomarker Activity (AID 2283094); details: primary human HUVEC with PBMC; actives raise or lower the signal
How it was run: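 Human umbilical vein endothelial cells co-cultured with PBMC, stimulated with superantigen; IL-8 measured by ELISA 24 h after chemical dosing. Bidirectional fitting versus DMSO; SRB staining in parallel cultures tracks cytotoxicity.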

[11] = BSK_SAg_Proliferation: Cell Proliferation Assessment in the BioMAP Diversity Plus: SAg Assay (AID 2283095); details: primary human HUVEC with PBMC
How it was run: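 Human umbilical vein endothelial cells co-cultured with PBMC; sulforhodamine B total-protein staining (0.1% SRB after 10% TCA fixation, absorbance 560 nm) at 96 h in sub-confluent culture. Fitted bidirectionally against DMSO.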

[12] = BSK_SAg_SRB: Viability Assessment in the BioMAP Diversity Plus: SAg Assay (AID 2283096); details: primary human HUVEC with PBMC;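 also: cells read one day after compound addition; hits may be either gain or loss of signal compared with DMSO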
How it was run: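 Total protein by sulforhodamine B staining, 24 h after dosing, in HUVEC–PBMC co-culture; DMSO-referenced bidirectional fitting.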

[13] = BSK_BT_PBMCCytotoxicity: PBMC Cytotoxicity Assessment in the BioMAP Diversity Plus: BT Assay (AID 2284225); details: primary human B cells with PBMC;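 also: PBMC viability measured by Alamar Blue dye reduction fluorescence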
How it was run: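 PBMC (75,000/well) pretreated with compound 1 h, then activated with SEB and TSST-1 (20 ng/mL each final), incubated 90 h; Alamar Blue added 6 h, fluorescence read at 546/580 nm. Fitted relative to DMSO.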

[14] = BSK_BT_Bcell_Proliferation: Viability Assessment in the BioMAP Diversity Plus: BT Assay for B cell Proliferation (AID 2284227); details: primary human B cells with PBMC
How it was run: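 SRB-based protein staining (0.1% SRB after 10% TCA fixation, 560 nm) quantifies proliferation in human B cells co-cultured with PBMC, 72 h post-dosing, with signal gain scored relative to DMSO negative control.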

[15] = read-out: Interleukin 6 (IL6), IL6 (gene 3569); experiment: BSK_BT_xIL6: BioMAP Diversity Plus: BT Assay for Interleukin 6 (IL6) Biomarker Activity (AID 2284228); details: primary human B cells with PBMC
How it was run: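 Human B cell plus PBMC co-culture exposed to test chemical for 24 h; secreted IL-6 quantified by Luminex xMAP bead assay. Activity fitted in the positive direction against DMSO as negative control and baseline.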

[16] = read-out: Interleukin 17A (IL17A), IL17A (gene 3605); experiment: BSK_BT_xIL17A: BioMAP Diversity Plus: BT Assay for Interleukin 17A (IL17A) Biomarker Activity (AID 2284229); details: primary human B cells with PBMC
How it was run: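 B cells co-cultured with PBMC were exposed to test chemicals, and secreted IL-17A was quantified 24 h after dosing by Luminex xMAP bead immunoassay. Activity was fitted in the gain direction against DMSO as baseline.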

[17] = read-out: Collagen IV, COL4A1 (gene 1282); experiment: BSK_MyoF_CollagenIV: BioMAP Diversity Plus: MyoF Assay for Collagen IV Biomarker Activity (AID 2284247); details: primary human lung fibroblasts
How it was run: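 Primary human lung fibroblasts (MyoF system) dosed 24 h; Collagen IV measured by ELISA. Activity fitted in positive direction against DMSO; cytotoxicity tracked by SRB total-protein staining in parallel cultures.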

[18] = read-out: Matrix Metallopeptidase 1 (MMP1), MMP1 (gene 4312); experiment: BSK_MyoF_MMP1: BioMAP Diversity Plus: MyoF Assay for Matrix Metallopeptidase 1 (MMP1) Biomarker Activity (AID 2284268); details: primary human lung fibroblasts
How it was run: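 ELISA readout of MMP1 in primary human lung fibroblast cultures, 24 h post-dosing. Gain of signal versus DMSO vehicle control defines activity. Parallel SRB staining (0.1% after 10% TCA fixation, 560 nm) flags overt cytotoxicity.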

[19] = read-out: TIMP metallopeptidase inhibitor 1 (TIMP1), TIMP1 (gene 7076); experiment: BSK_MyoF_TIMP1: BioMAP Diversity Plus: MyoF Assay for TIMP metallopeptidase inhibitor 1 (TIMP1) Biomarker Activity (AID 2284269); details: primary human lung fibroblasts
How it was run: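 Fibroblasts from human lung are dosed with chemical, cultured 24 h, and assayed for TIMP-1 by ELISA. Increases over the DMSO baseline are scored, with SRB total-protein staining run in parallel for cytotoxicity.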

Measured: AC50

Sequence of E-selectin (Homo sapiens) (P16581 whole entry, looked up): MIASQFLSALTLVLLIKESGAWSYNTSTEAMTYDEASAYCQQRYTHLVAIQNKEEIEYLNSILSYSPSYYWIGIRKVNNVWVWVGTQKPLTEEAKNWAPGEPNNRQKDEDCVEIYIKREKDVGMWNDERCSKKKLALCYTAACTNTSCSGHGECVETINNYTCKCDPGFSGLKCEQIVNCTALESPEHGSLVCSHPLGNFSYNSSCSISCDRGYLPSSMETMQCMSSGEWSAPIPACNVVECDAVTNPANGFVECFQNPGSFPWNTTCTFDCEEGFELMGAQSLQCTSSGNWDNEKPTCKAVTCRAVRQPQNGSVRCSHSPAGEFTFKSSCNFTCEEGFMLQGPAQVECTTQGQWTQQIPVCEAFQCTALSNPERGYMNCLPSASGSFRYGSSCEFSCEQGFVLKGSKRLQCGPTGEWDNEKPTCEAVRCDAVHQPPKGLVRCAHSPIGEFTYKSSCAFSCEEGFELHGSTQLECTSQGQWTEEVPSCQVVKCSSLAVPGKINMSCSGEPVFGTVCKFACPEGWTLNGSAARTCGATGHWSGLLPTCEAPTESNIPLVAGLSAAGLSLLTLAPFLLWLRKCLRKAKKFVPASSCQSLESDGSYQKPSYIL

O=S(=O)(c1ccccc1)c1ccccc1
inactive: all assays above

COC(C)(C)CCC[C@H](C)C/C=C/C(C)=C/C(=O)OC(C)C
active: [1] 28.3 µM | [2] 37.4 µM | [3] 32 µM | [4] 10.2 µM | [5] 29.9 µM | [7] 15.3 µM | [9] 35.3 µM | CD40, CD40 (gene 958) 26.8 µM | [11] 28.6 µM | [12] 33.3 µM | [13] 20 µM | [14] 28.8 µM | [15] 20 µM | [16] 13.4 µM | [18] 26.9 µM
inactive: [6] | [8] | [10] | [17] | [19]

CC(C)CCCCCCCOC(=O)c1ccccc1C(=O)OCCCCCCCC(C)C
inactive: all assays above

COc1ccc(CO)cc1
inactive: [1] | [4] | [5] | [6] | [9] | CD40, CD40 (gene 958) | [10] | [11] | [12]

CC(C)(C)C(O)C(Oc1ccc(-c2ccccc2)cc1)n1cncn1 (centres undefined)
active: [1] 30.6 µM | [2] 37.6 µM | [3] 34.7 µM | [4] 20 µM | [7] 20 µM | [14] 29.8 µM | [17] 20 µM | [18] 30 µM | [19] 17.1 µM
inactive: all other assays above

CC(=O)/C=C/c1ccccc1
active: [1] 26.9 µM | [9] 31.1 µM | [11] 13 µM | [13] 17.4 µM | [14] 26.1 µM | [15] 20 µM | [16] 20 µM
inactive: all other assays above

CCc1cc(C)cc(CC)c1-c1c(OC(=O)C(C)(C)C)n2n(c1=O)CCOCC2
active: [1] 24.7 µM | [4] 2.79 µM | [7] 20 µM
inactive: all other assays above
